Screens (PubChem BioAssay)
HT1080NT lethal: kills 2HG-producing HT-1080-NT fibrosarcoma cells; HT-1080-NT fibrosarcoma viability, CellTiter-Glo ATP luminescence, 48 h; Potency, µM (top dose mostly 46.1 µM), inactives show at the top dose activity, negative = less viability, usual class: cytotoxic; 360,000 tested, 1.6% active; AID 686970;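 further: NT is the 2HG producing partner of a matched IDH1 knockdown line; 0% = DMSO-treated cells and -100% = media-only wells without cells; nearly all actives have a fitted effect of over 55% in size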
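Fibrosarcoma NT cells, 750 per well in 5% FBS RPMI, were exposed to compound for 48 hours. Viability: CellTiter-Glo luminescence.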
KB-V1 MDR tox: KB-V1 MDR subline cytotoxicity. KB-V1 MDR cells viability, CellTiter-Glo, 72 h. Potency, µM (titrated, usually from 46.1 µM), most hits filed as cytotoxic. 400,000 tested, 3.4% active. AID 1347076; further: on the % scale 0 is the no-effect control and ±100 the full control effect; nearly all actives have a fitted effect of over 60% in size
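Cytotoxicity via CellTiter-Glo luminescence after 72 h compound exposure at 37 degrees C. Cells: drug-selected KB-V1 line, DMEM phenol-red free plus 10% FBS. Compounds tested at multiple concentrations; normalized data fitted to concentration-effect curves.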
HT1080 IDH1KD tx: HT-1080 IDH1 knockdown cell toxicity (counter line); AID 686971; HT-1080 IDH1 knockdown viability, ATP luminescence, 48 h; Potency, µM (doses to about 46.1 µM), for the others: at the highest dose activity, negative = toxicity, most hits filed as cytotoxic; 360,000 tested, 2% active;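 further: 0% = DMSO wells and -100% = cell-free medium wells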
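IDH1KD HT-1080 cells, 750/well, RPMI + 5% FBS; compound pinned after 2 h settling; 48 h, 37 °C; CellTiter-Glo luminescence; % activity normalised to DMSO and no-cell wells; curves fitted, classed by r2 and efficacy.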
KB-3-1 tox: kills parental KB-3-1 adenocarcinoma cells | KB-3-1 viability, CellTiter-Glo ATP luminescence, 72 h | Potency, µM (titrated, usually from 46.1 µM), hits mostly cytotoxic | 400,000 tested, 1.4% active | AID 1347075; further: on the % scale 0 is the no-effect control and ±100 the full control effect; nearly all actives have a fitted effect of over 60% in size
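Cytotoxicity in the drug-sensitive parental line KB-3-1 was scored as loss of CellTiter-Glo luminescence following 72 h incubation with compound. Values come from curve fitting of normalized concentration-response data.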
SW480 rereplic: DNA re-replication induction in SW480 cells | 340,000 tested, 1.8% active | SW480 DNA re-replication, Hoechst DNA content imaging, 48 h | Potency, µM (doses to about 46.1 µM), for the others: at the highest dose re-replication activation, actives largely listed as activators; further: % of control where 0% means no effect; nearly all actives have a fitted effect of over 55% in size
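Image-based read-out: total Hoechst fluorescence of nuclei (405 nm excitation, 500-530 nm emission), with hits raising the fraction of high-intensity nuclei. SW480 colon cells incubated 48 hr with compounds at 37 C.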
MCF10A rereplic: induces DNA re-replication in MCF 10a normal breast cells; MCF 10A DNA re-replication, Hoechst nuclear intensity, 48 h; Potency, µM (doses to about 46.1 µM), for inactives: at the top dose activity, positive = re-replication, most hits filed as activators; 350,000 tested, 2.9% active; AID 624296; further: % of control where 0% means no effect; nearly all actives have a fitted effect of over 50% in size
The depositor's hits bear a star; i = inactive; ? = inconclusive; . = no result shown; [ ] = another dose, or the depositor's remark. This is a sample that favours compounds with a hit; in the whole collection about 7.9% have one here. The call rests on the fitted dose curve; in most records, active means well fitted curve in the direction sought with a large enough effect; inconclusive means small, poorly fitted or top-dose-only effect, or another doubt; inactive means no such curve, though single readings can be large; an effect the other way counts as inactive or inconclusive. Potency means the concentration at half of the fitted maximal effect.

SMILES | HT1080NT lethal | KB-V1 MDR tox | HT1080 IDH1KD tx | KB-3-1 tox | SW480 rereplic | MCF10A rereplic
CCc1ccc(NC(=O)c2ccc(C3SCC(=O)N3CCc3ccccc3)cc2)cc1 (stereo not given) | -17% | i | -6% | i | 1% | 5%
O=C1CC(c2cc(F)ccc2F)c2cc3c(cc2N1)CCC3 (stereo not given) | 2.6µM* | i | 2.6µM* | 4.6µM* | ? | ?
COc1ccc(OC)c(NC(=O)CSc2c3c(nc4ccccc24)CCCC3)c1 | . | i | . | i | . | .
Cc1cccc(C)c1NC(=O)c1c(O)c2ccccc2[nH]c1=O | -26% | ? | -14% | 18µM* | -6% | 4%
COc1cc(/C=N/NC(=O)c2ccncc2)ccc1OC(=O)c1cccc(F)c1 | -11% | i | -7% | i | -2% | -1%
O=C1N/C(=C\c2ccc(O)cc2)C(O)=C1C=NCc1ccccc1 | ? | ? | -1% | ? | 1% | 10µM*
CCN(CC)c1ccc2cc(C#N)c(=O)oc2c1 | 20% | i | 20% | i | 1% | 9%
CCOC(=O)CSc1nc(C2CC2)cc(-c2ccc(Cl)cc2)c1C#N | 6% | 21µM* | 3% | i | -49% | 26%
O=C1C2C3C=CC(CNS(=O)(=O)c4ccccc4[N+](=O)[O-])(O3)C2C(=O)N1c1ccccc1 (stereo not given) | -7% | ? | 3% | i | ? | 21µM*
CCN(CC)c1ccc(C(=O)Nc2cccc(F)c2)cc1 | ? | i | ? | i | 13µM* | ?
Cc1cccn2c(=O)nc(SCC(=O)NC3CCCC3)nc12 | 2% | i | 1% | i | 18µM* | 0%
COc1ccc(Cl)cc1C(=O)NCCN(C)C | -2% | i | -12% | i | -17% | 12%
CCCCCn1c(=NC(=O)c2cccnc2)c(C#N)cc2c(=O)n3cccc(C)c3nc21 | 7% | i | 0% | i | 8.2µM* | 13µM*
Nc1nc(SCC(=O)Nc2ccccc2-c2ccccc2)n[nH]1 | ? | ? | -4% | i | 1% | 1%
CCCn1c(/C=C/c2ccco2)nc2ccccc21 | 6% | ? | -1% | i | 8% | ?
COc1ccc(OCC(=O)NC(=O)c2ccccc2)c([N+](=O)[O-])c1 | 9% | i | 7% | i | -7% | 1%
COc1ccc(NC(=O)/C(Cl)=C(/Cl)S(=O)Cc2ccc(Cl)cc2)cn1 (stereo not given) | 1.3µM* | 5.8µM* | 0.92µM* | 7.3µM* | ? | ?
COc1ccc(CCCNC(=O)C2Cc3c(-c4cccc(NC(C)=O)c4)ccnc3O2)cc1 (stereo not given) | ? | ? | ? | 6.5µM* | . | .
CCN1CCN(C(=O)NC2CCCCC2)CC1 | 9% | i | 7% | i | ? | ?
O=C(NCc1ccc(F)cc1)c1ccc(S(=O)(=O)Nc2cccc(C(F)(F)F)c2)cc1 | -15% | 15µM* | -9% | ? | 1% | ?
O=C(O)c1ccc(/C=C2/SC(=S)N(Cc3ccccc3)C2=O)cc1 | -1% | i | 5% | ? | -7% | 23%
CCCc1nc2ccccc2c(C(=O)OCC(=O)Nc2ccc(S(=O)(=O)N3CCOCC3)cc2)c1CC | ? | 3.3µM* | 10µM* | ? | 21µM* | ?
O=C(/C=C/c1ccc2c(c1)OCO2)Nc1cccnc1 | ? | i | ? | 8.2µM* | 2% | ?
CC(C)C[C@H]1CNC(=S)N1CC1CCCN1C[C@H](Cc1ccccc1)N1C[C@H](Cc2ccc(O)cc2)N(CC2CCCCC2)C1=S (stereo not given in full) | -27% | ? | ? | ? | 4.6µM* | -41%
Cc1noc(C)c1S(=O)(=O)Nc1ccc(C(=O)NCCc2ccccc2)cc1 | -2% | i | 3% | i | -8% | 2%
SMILES | HT1080NT lethal | KB-V1 MDR tox | HT1080 IDH1KD tx | KB-3-1 tox | SW480 rereplic | MCF10A rereplic
O=C(NCc1cccnc1)C1c2ccccc2C(=O)N1C1CCCCCCC1 (stereo not given) | -2% | i | -3% | i | -4% | -2%
COc1ccc(-c2nn(-c3ccccc3)cc2CO)cc1 | -6% | i | -13% | i | -3% | -1%
CC(C)CCCCCCCCCCCCC(=O)NCC(=O)NC1C(C)OC(Nc2ncnc3nc[nH]c23)C(O)C1O (stereo not given) | 1.8µM* | ? | 0.12µM* | 0.01µM* | 30% | 23%
CCOc1ccc(N/C(N)=N/c2nc(CSc3nnc(C)s3)cc(=O)[nH]2)cc1 | 0.21µM* | ? | 0.92µM* | 0.73µM* | ? | ?
Clc1ccc2c(N/N=C/c3ccc(Br)cc3)ccnc2c1 | ? | i | ? | ? | 18µM* | 2.6µM*
COc1cccc(S(=O)(=O)N(C)C[C@H]2Oc3cc(Br)ccc3S(=O)(=O)N([C@@H](C)CO)C[C@H]2C)c1 | -9% | 9.2µM* | -9% | i | . | .
COCCNC(=O)c1cc2c(-c3ccccc3F)nn(C)c2s1 | -7% | i | -16% | i | -6% | 19%
O=C(O)c1ccccc1C(=O)NNc1ccc(Cl)cc1 | -25% | i | ? | i | 14% | 4.6µM*
O=C(CCS(=O)(=O)Cc1ccccc1)N1CCc2ccccc2C1 | 4% | 16µM* | -2% | i | -9% | 0%
CC(=O)Nc1ccc(OCC(O)CN2CCN(c3cc(Cl)ccc3C)CC2)cc1 (stereo not given) | ? | 4.1µM* | ? | ? | 23% | ?
Cc1ccc(/C=C2\SC(=S)N(CCCC(=O)Nc3cccnc3)C2=O)cc1 | 5% | 23µM* | 9% | ? | ? | ?
CC#CCOC(=O)c1c(C)nc2sc3c(c2c1N)CCC(O)C3 (stereo not given) | 23µM* | 12µM* | ? | ? | -55% | ?
O=C(N/N=C/c1ccc[nH]1)c1ccccc1O | -15% | 5.2µM* | -11% | ? | ? | -32%
CC(=O)Nc1ccc(S(=O)(=O)Nc2nc3ccccc3nc2Nc2cccc(O)c2)cc1 | -17% | i | -12% | i | -3% | 11%
O=C(O)CCC(=O)Nc1cccc(-c2csc(-c3ccccc3)n2)c1 | -1% | i | 0% | i | -1% | 2%
CCOc1cc(/C=N/NC(=O)CN(CCc2ccccc2)S(=O)(=O)c2ccc(NC(C)=O)cc2)ccc1O | ? | ? | -18% | i | -3% | 1%
Cc1c(/C=N\NC(=O)C2COc3ccccc3O2)c2ccccc2n1C (stereo not given) | 0.65µM* | ? | 0.65µM* | ? | . | ?
COc1cc2c(cc1/C=C/C(=O)O)OC(C)C2 (stereo not given) | 9% | i | 1% | i | -9% | 0%
CCN(CC)c1ccc(C2=NNC(=O)CC2C)cc1[N+](=O)[O-] (stereo not given) | 8%[9.24 µM] | ? | ? | 0.21µM* | 0% | 10%
O=S(=O)(c1ccc2ccccc2c1)N1CCN(C2CCN(Cc3ccccc3)CC2)CC1 | -19% | 7.3µM* | -25% | i | -4% | 1%
